Records with an inconclusive call do not appear. The source made the active and inactive calls. Unless noted, the call rests on the fitted dose curve; in most records, active means well fitted curve in either direction with a large enough effect (not every such curve was filed as active); inconclusive means small, poorly fitted or top-dose-only effect, or another doubt; inactive means flat fitted curve, though single readings scatter.
Experiments:
[1] = test system: HIV-1 nucleocapsid protein NCp7 (binding to TG oligonucleotide); test: HIV Nucleocapsid (AID 346; call rule not given here;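 further: potency means the concentration at half of the fitted maximal effect; potency is for inhibitors that block NC binding and lower polarization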); settings: HIV-1 NC / fluorescein-TGTGTGTG probe, fluorescence polarization
Procedure, shortened: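 Fluorescence polarization readout: labelled TG4xF oligo (10 nM) with 100 nM nucleocapsid protein, high-salt (250mM NaCl) Hepes pH 7.5 buffer containing zinc and fresh reducing agents. Compounds added by pin tool; incubation 1 hr, room temperature.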

[2] = AP1 Signaling Pathway (AID 357); further: on the % scale 0 is the no-effect control and ±100 the full control effect
Procedure, shortened: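 ME-180 cells with beta-lactamase reporter under AP-1 response element, stimulated with EC50 EGF; compounds tested in titration series, 5 h at 37 °C. CCF4 substrate added 2.5 h at room temperature; 460/530 nm emission ratio gave %activity and AC50.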

[3] = target: Cytochrome P450 1A2 (Homo sapiens) (UniProt P05177); test: p450-cyp1a2 (AID 410; calls by dose curve; further: potency means the concentration at half of the fitted maximal effect;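 on activity change, negative = inhibition: -100% = full effect of reference inhibitor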)
Procedure, shortened: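 Inhibition was calculated relative to 57 uM furafylline (full inhibition). The reaction used human CYP1A2 at 20nM with Luciferin-ME at its Km, 100uM, driven by an NADPH-regenerating system for 60 min at room temperature.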

[4] = Stat Signaling Pathway (AID 446);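 further: ME-180 cervical cancer cells given 40 pM IL-6 alongside compound; SIE-controlled beta-lactamase reporter measured as 460/530 nm FRET emission ratio; on the % scale 0 is the no-effect control and ±100 the full control effect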
Procedure, shortened: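 Reporter line: ME-180 cervical carcinoma, SIE-beta-lactamase. Treatment: compound with 40 pM IL-6, 5 hrs, 37 C, in low-serum OPTI-MEM with 10 mM HEPES pH 7.3. Detection: 460/530 nm fluorescence.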

[5] = target: Glucocorticoid receptor (Homo sapiens) (UniProt P04150); test: GR-EFC Redistribution (AID 451; calls by dose curve; further: potency means the concentration at half of the fitted maximal effect); settings: CHO-K1 GR-EFC translocation, beta-gal luminescence, 2 h
Procedure, shortened: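 Translocation of GR-ED fusion to nuclear EA restores b-gal, read by luminescence after 1 h room-temperature detection. Engineered CHO-K1 biosensor cells, 1,000/well, exposed 2 h at 37 C to titrations up to 46 uM final.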

[6] = target: Mitogen-activated protein kinase 10 (Mus musculus) (UniProt Q61831); test: JNK3 AlphaScreen Assay (AID 530);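 further: kinase came from lysate of stimulated human HepG2 cells; signal reports phosphorylation of biotinylated GST-cJun 1-79 at Ser73 with 10 µM ATP; on the % scale 0 is the no-effect control and ±100 the full control effect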
Procedure, shortened: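 Room-temperature AlphaScreen kinase assay; pre-activated HepG2 lysate as JNK3 source, biotin-GST-cJun(1-79) substrate, 10 uM ATP, compound 15 min preincubation.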

[7] = target: 3',5'-cyclic-AMP phosphodiesterase 4B (Homo sapiens) (UniProt Q07343); test: qHTS Assay for Inhibitors of PDE-IV (AID 607; active means well fitted activation curve with a large enough effect in the main read-out, with a control signal flat, not every such curve was filed as active; further: % of control where 0% means no effect)
Procedure, shortened: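 Cell-based read-out of cAMP via a modified cyclic nucleotide-gated channel and membrane potential dye (535/590 nm) in HEK293 cells expressing PDE4 endogenously. Compounds tested up to 22.9 uM final; 100 uM RO 20-1724 reference.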

[8] = target: Cytochrome P450 3A4 (Homo sapiens) (UniProt P08684); test: qHTS Assay for Activators of Cytochrome P450 3A4 (AID 885; active means well fitted curve in the direction sought with a large enough effect; an effect the other way counts as inactive or inconclusive; further: nearly all actives have a fitted effect of over 65% in size)
Procedure, shortened: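 Signal was normalized against complete inhibition by 57 uM ketoconazole. The reaction used 20nM CYP3A4 with 25uM Luciferin-PPXE, 10-min compound preincubation and a 60-min NADPH-supported step at RT.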

[9] = Counterscreen qHTS for small molecule stabilizers of the endoplasmic reticulum resident proteome: GLuc-NoTag assay (AID 1508627; active means well fitted curve in the direction sought with a large enough effect; an effect the other way counts as inactive or inconclusive;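 further: SH-SY5Y cells given compound then 100 nM thapsigargin to empty ER calcium; 0% = thapsigargin alone and -100% = DMSO vehicle control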)
Procedure, shortened: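 Luminescence of Gaussia luciferase secreted into the medium (coelenterazine, 0.07x final, unlysed cells) was the read-out. Human SH-SY5Y neuroblastoma cells constitutively secreting untagged GLuc received compound for 19 h, then 100 nM thapsigargin for 4 h.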

[10] = Confirmatory qHTS for small molecule stabilizers of the endoplasmic reticulum resident proteome: Secreted ER Calcium Modulated Protein (SERCaMP) assay (AID 1508628; active means well fitted curve in the direction sought with a large enough effect; an effect the other way counts as inactive or inconclusive;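 further: SH-SY5Y cells given compound 16 h then thapsigargin 100 nM for 4 h; on the % scale 0 is the no-effect control and ±100 the full control effect; nearly all actives have a fitted effect of over 40% in size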)
Procedure, shortened: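 We seeded SH-SY5Y-GLuc-SERCaMP cells, added compounds (three concentrations in the primary run, eleven up to 76.6 uM in confirmation), incubated 16 h, depleted ER calcium with thapsigargin, and read luciferase 4 h later.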

[11] = target: Lysosomal acid glucosylceramidase (Homo sapiens) (UniProt P04062); test: Glucocerebrosidase-p2 (AID 348; in the data active means potency below about 10 µM; further: potency means the concentration at half of the fitted maximal effect); settings: purified GBA, blue fluorogenic substrate, 40 min
Procedure, shortened: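 Compounds titrated from 0.6 nM upwards against 0.2 nM enzyme in pH 5.9 citric acid/KH2PO4, taurocholate, tween-20; blue fluorogenic substrate 80 uM, 40 min room temperature, stopped and read Ex 365/Em 440 for AC50.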

[12] = target: Cytochrome P450 2D6 (Homo sapiens) (UniProt P10635); test: qHTS Assay for Inhibitors and Substrates of Cytochrome P450 2D6 (AID 891; active means well fitted curve in the direction sought with a large enough effect; an effect the other way counts as inactive or inconclusive; further: potency means the concentration at half of the fitted maximal effect; nearly all actives have a fitted effect of over 60% in size)
Procedure, shortened: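 Human CYP2D6 (5 nM) with 30 uM Luciferin-ME EGE (at Km) in 100 mM KPO4, compound preincubated 10 min, then NADPH regeneration system for 60 min at room temperature. Luciferin read by luminescence; normalized to 1.43 uM quinidine.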

[13] = qHTS Assay for Lipid Storage Modulators (AID 1519; calls by dose curve); settings: Drosophila S3 cells, BODIPY lipid droplet/cell ratio, laser cytometry, cells loaded with oleic acid; for activity change, negative = inhibition: at 57.5 µM (top of the series)
Procedure, shortened: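 Cells seeded at 5,000 per well were treated with compounds over a concentration series and loaded with oleic acid (400 uM, as added). Lipid droplet fluorescence (488 nm excitation, 500-530 nm channel) was read by laser-scanning cytometry and normalized to 20 uM Triacsin C.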

[14] = Primary qHTS for small molecule stabilizers of the endoplasmic reticulum resident proteome: Secreted ER Calcium Modulated Protein (SERCaMP) assay (AID 1508630; active means well fitted curve in the direction sought with a large enough effect; an effect the other way counts as inactive or inconclusive; further: on the % scale 0 is the no-effect control and ±100 the full control effect)
Procedure, shortened: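 GLuc-SERCaMP-expressing SH-SY5Y cells, pretreated 16 h with compound, are challenged with thapsigargin to empty ER calcium stores; after 4 h, coelenterazine is added directly to the medium and luminescence is imaged.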

[15] = NFAT Signaling Pathway (AID 444); settings: Jurkat NFAT-bla M1, carbachol, beta-lactamase ratio, 5 h; at 7.69 µM (top of the series)
Procedure, shortened: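 Read-out: CCF4 FRET ratio (460 nm/530 nm) after 1 h RT dye loading, used for %activity and AC50 from titration series. Cells: Jurkat NFAT-β-lactamase/M1 line, treated with compound plus 1 uM carbachol for 5 h, 37 °C.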

[16] = qHTS Assay for Identification of Small Molecule Agonists for Hypoxia Response Element Signaling Pathway (AID 914; active means well fitted activation curve with a large enough effect in the signal ratio, with a control signal flat, not every such curve was filed as active; the % refers to the signal ratio; further: % of control where 0% means no effect); settings: ME-180 (cervical carcinoma) HRE-bla reporter, beta-lactamase ratio, CoCl2, 17 h; activation: stronger effect = higher value
Procedure, shortened: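 Read-out: CCF4 FRET ratio of 460nm to 530nm emission (excitation 405nm) after 2.5 hours at room temperature, taken from HRE-bla ME-180 cells that had been exposed to compound and EC50 CoCl2 for 17 hours.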

[17] = measured here: cell count channel max response
[18] = measured here: lipid channel max response

Chain of Cytochrome P450 3A4 (Homo sapiens) (P08684 whole entry, looked up): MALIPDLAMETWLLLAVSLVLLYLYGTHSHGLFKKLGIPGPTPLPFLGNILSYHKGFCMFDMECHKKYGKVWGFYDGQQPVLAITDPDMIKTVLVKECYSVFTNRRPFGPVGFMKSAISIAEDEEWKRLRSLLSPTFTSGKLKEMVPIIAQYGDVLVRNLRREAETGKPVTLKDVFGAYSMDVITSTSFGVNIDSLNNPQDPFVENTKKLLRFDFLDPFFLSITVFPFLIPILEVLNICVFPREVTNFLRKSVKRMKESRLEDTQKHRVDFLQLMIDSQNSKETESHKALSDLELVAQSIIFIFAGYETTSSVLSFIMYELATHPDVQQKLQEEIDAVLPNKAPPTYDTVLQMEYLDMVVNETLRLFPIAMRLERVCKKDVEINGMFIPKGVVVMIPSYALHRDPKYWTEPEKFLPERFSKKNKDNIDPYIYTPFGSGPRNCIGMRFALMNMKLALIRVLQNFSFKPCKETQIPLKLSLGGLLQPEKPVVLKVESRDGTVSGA
Chain of 3',5'-cyclic-AMP phosphodiesterase 4B (Homo sapiens) (Q07343 whole entry, looked up): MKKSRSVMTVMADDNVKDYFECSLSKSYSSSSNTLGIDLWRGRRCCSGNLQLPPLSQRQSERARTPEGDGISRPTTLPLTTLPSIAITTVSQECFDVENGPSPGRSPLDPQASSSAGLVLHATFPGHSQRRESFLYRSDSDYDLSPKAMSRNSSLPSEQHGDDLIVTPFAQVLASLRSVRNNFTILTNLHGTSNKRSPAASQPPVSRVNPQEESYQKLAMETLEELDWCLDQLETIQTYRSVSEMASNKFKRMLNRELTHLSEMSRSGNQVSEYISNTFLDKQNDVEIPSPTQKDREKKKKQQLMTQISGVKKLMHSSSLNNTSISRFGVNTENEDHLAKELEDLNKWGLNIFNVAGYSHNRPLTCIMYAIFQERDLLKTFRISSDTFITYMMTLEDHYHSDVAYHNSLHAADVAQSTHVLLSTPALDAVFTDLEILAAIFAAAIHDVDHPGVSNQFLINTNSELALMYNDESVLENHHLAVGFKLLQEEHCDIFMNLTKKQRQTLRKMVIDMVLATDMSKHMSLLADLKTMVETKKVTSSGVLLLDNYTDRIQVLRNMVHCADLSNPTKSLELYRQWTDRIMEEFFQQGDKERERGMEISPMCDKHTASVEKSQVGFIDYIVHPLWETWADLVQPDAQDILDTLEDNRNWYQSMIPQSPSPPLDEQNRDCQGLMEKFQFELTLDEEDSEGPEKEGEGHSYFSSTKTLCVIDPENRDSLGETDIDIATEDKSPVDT
Chain of Glucocorticoid receptor (Homo sapiens) (P04150 whole entry, looked up, the tested form may be a part): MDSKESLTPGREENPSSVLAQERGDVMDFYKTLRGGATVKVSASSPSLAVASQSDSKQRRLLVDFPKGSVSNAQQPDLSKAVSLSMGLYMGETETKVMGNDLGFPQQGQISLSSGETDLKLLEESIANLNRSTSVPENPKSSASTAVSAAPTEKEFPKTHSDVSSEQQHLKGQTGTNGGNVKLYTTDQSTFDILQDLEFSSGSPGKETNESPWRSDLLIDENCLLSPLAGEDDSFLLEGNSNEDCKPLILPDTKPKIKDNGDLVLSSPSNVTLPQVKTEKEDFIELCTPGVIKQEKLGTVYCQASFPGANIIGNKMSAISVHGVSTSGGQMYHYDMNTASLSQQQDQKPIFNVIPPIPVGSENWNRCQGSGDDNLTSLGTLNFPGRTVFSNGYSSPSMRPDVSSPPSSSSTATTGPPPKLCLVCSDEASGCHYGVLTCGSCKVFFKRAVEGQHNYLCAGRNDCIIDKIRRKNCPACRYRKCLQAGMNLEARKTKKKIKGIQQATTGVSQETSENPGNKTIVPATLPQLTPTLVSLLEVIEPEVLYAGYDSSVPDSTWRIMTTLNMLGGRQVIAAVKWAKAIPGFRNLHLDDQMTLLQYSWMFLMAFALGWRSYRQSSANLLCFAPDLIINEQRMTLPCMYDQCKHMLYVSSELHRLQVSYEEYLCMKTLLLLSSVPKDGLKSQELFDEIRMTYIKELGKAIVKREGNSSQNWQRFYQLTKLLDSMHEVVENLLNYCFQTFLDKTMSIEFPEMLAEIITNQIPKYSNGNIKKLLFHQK
Chain of Cytochrome P450 1A2 (Homo sapiens) (P05177 whole entry, looked up): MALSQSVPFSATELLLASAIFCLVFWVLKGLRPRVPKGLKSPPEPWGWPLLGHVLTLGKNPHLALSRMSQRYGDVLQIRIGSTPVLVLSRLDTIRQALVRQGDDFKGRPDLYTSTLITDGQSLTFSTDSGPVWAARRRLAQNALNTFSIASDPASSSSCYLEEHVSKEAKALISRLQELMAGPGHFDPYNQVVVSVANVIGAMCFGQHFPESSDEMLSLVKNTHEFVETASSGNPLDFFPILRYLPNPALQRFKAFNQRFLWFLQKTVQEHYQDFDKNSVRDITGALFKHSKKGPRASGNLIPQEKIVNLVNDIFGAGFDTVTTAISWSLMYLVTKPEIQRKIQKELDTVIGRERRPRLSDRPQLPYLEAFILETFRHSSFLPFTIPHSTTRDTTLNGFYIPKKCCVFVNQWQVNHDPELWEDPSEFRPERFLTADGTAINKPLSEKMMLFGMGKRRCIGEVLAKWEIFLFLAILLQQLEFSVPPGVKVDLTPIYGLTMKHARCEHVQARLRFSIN
Chain of Lysosomal acid glucosylceramidase (Homo sapiens) (P04062 whole entry, looked up): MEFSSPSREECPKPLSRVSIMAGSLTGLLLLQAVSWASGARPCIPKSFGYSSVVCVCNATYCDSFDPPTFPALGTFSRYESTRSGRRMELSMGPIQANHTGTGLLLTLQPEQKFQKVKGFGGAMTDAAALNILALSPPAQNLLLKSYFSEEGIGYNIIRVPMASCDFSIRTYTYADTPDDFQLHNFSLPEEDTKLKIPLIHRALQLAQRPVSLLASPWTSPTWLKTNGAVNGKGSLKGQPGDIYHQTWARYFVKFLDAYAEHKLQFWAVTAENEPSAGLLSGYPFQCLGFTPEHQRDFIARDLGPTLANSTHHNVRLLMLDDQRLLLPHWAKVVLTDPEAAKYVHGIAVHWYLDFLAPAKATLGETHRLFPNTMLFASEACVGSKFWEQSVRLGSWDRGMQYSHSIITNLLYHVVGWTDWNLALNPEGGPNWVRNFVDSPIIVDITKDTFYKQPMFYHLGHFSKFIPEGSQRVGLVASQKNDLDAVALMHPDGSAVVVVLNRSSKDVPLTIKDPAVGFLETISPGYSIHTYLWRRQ
Chain of Cytochrome P450 2D6 (Homo sapiens) (P10635 whole entry, looked up): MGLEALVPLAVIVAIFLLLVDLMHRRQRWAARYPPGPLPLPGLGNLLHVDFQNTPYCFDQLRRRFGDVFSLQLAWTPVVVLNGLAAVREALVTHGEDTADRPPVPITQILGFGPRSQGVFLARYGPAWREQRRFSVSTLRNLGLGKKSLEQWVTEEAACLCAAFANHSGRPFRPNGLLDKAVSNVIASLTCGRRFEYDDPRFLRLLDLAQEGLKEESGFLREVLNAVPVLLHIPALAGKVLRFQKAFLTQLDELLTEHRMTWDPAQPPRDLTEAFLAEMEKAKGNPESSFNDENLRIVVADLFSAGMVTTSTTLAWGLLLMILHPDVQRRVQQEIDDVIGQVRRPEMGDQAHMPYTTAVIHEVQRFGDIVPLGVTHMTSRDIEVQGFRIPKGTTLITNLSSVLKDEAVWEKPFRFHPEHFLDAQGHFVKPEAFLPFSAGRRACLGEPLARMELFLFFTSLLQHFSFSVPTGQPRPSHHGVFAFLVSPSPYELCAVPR

COc1ccc(NC(=O)N2CCCC3(CCN(C(=O)Oc4ccccc4)CC3)C2)cc1
active: Potency [3] 12.6 µM
inactive: Potency [1] > 20 µM | outcome [2] | outcome [4] | Potency [5] > 46 µM | outcome [6] | Potency [7] | Potency [8] | outcome [9] | Potency [10]

c1ccc(N2CCC3(CCNCC3)CC2)nc1
29.9%: max response [13, 18]
19.9%: max response [13, 17]
active: Potency [12] 1.26 µM
inactive: Potency [1] > 20 µM | Potency [11] > 11.4 µM | outcome [2] | Potency [3] | outcome [4] | Potency [5] > 46 µM | outcome [6] | Potency [7] | Potency [8] | activity change, negative = inhibition [13] 6.81% | outcome [9]

CC1(C)C2C[C@@H](O)[C@]3(C)C(CC[C@@]4(C)[C@H](c5ccoc5)C[C@H]5O[C@]543)[C@@]2(C)[C@@H](O)C[C@H]1O (some centres undefined)
inactive: outcome [14]

C[C@]12CC[C@@H](O)C[C@H]1CC[C@@H]1[C@H]2CC[C@]2(C)C(=O)CC[C@@H]12
inactive: outcome [14]

c1ccc(CN2CC[C@@]3(CCCNC3)C2)cc1
14.7%: max response [13, 18]
inactive: Potency [1] > 20 µM | Potency [11] > 11.4 µM | outcome [2] | activity change, negative = inhibition [15] 2.89% | outcome [4] | outcome [6] | Potency [7] | Potency [8] | activation [16] 10.9% | activity change, negative = inhibition [13] 3.83% | outcome [14]
8.29%: max response [13, 17]
